Among the data in PubChem BioAssay AID1851 (National Center for Advancing Translational Sciences (NCATS), 2009) are AC50 and activity, negative = inhibition values, retold here.

The campaign covered roughly 16,000 compounds. About 5,100 (32%) were called active. Another 25% or so got no clear call; they are omitted. This is one part of the list. Values without a mark were called inactive. The call rests on the fitted dose curve; in most records, active means well fitted curve in the direction sought with a large enough effect; inconclusive means small, poorly fitted or top-dose-only effect, or effect the other way; inactive means no such curve, though single readings can be large or run the other way.
On the % scale 0 is the no-effect control and ±100 the full control effect.

This experiment deals with Cytochrome P450 3A4 (Homo sapiens) (UniProt P08684). Nature of the experiment: Cytochrome panel assay with activity outcomes. The following applies: recombinant CYP, pro-luciferin dealkylation, luminescence, p450-cyp3a4; series mostly up to 57.1 µM.
Sequence of Cytochrome P450 3A4 (Homo sapiens) (P08684 whole entry, looked up): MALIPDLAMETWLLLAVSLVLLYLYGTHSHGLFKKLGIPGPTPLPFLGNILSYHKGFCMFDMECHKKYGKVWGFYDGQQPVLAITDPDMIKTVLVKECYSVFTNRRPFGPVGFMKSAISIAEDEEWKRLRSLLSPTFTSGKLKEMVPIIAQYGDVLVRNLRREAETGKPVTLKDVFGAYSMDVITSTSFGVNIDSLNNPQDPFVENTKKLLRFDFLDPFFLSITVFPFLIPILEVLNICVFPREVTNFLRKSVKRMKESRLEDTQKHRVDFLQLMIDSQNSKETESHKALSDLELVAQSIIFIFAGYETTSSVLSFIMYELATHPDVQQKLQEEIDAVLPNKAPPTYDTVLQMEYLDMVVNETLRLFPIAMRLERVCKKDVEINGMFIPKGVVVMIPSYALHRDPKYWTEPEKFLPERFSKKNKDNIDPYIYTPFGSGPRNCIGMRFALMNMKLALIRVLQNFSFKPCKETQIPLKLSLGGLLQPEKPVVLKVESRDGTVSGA
Consider `Cc1cc(C)c(C(N)=O)c(NC(=O)Nc2ccccc2)n1`, for which the AC50 result was “inactive”. Regarding `c1ccc2c(CSc3nnc(-c4ccncc4)o3)cccc2c1`, the AC50 is 15.8 µM (active). Take `CCCC(=O)Nc1c(C)n[nH]c1C`: the AC50 entry is “inactive”.

`O=c1c(-c2ccc(Cl)cc2)nc2cnc(N3CCOCC3)nc2n1C1CC1`: the AC50 result is “inactive”. Take `Clc1ccc(-c2csc(N3CCC(c4ccccc4)C3)n2)cc1` (configuration not stated): the AC50 entry was “inactive”.

For the compound `O=[N+]([O-])/C=C\c1cc2ccccc2[nH]1`, the activity, negative = inhibition was -22.3% [at 11.4 µM]. `Cc1nc2c(C(=O)NCc3ccc4c(c3)OCO4)c[nH]n2c(=O)c1Cc1ccccc1F`: the AC50 was 2.24 µM (active).

For the compound `CCOC(=O)c1ccc(NC(=O)Nc2ccc3c4c(cccc24)C(=O)N3CC)cc1`, the AC50 result is “inactive”. For the compound `Cc1cccc(OCC(=O)NNC(=O)CSc2ncc(C#N)c(N)n2)c1`, the half-maximal activity concentration (AC50) is 14.1 µM (active). Still for that read-out and setting: the same measure for `Cc1ccc(OC(=O)c2cccc(C(=O)Oc3ccc(C)cn3)n2)nc1`: “inactive”.

Consider `CC1(C)C2([N+](=O)[O-])CN3CC1([N+](=O)[O-])CN(C2)C3c1ccccc1` (configuration not stated), for which the activity, negative = inhibition was 0.512% [at 2.29 µM]. For the compound `CCC1CCCCN1CCn1c(=S)[nH]c2cc(OC)c(OC)cc2c1=O` (configuration not stated), the half-maximal activity concentration (AC50) was 14.1 µM (active). In the case of `c1ccc(-c2nc3ccccc3o2)nc1`, the AC50 entry was “inactive”. Consider `CCn1c(SCC(=O)Nc2ccccc2C(=O)OC)nnc1-c1ccc(N)cc1`, for which the AC50 was 0.631 µM (active). With `O=C(O)Cc1cc(Cl)ccc1O`, the activity, negative = inhibition is -2.24% [at 11.4 µM].

As to `CN(C)c1ncnc2c1ncn2CCn1cnc2c(N(C)C)ncnc21`, the activity, negative = inhibition is 8.51% [at 11.4 µM]. With `CCCc1nnc(SCC(=O)N2CCCC(C)C2)n1CC1CCCO1` (configuration not stated), the AC50 was 8.91 µM (active).

`CC(C)c1ccc(-c2nnn(CCC(=O)O)n2)cc1`: the AC50 result is “inactive”. Still for that read-out and setting: with `O=C(Nc1c2c(nn1-c1ccc(F)cc1)CS(=O)(=O)C2)C12CC3CC(CC(C3)C1)C2` the figure was 8.91 µM (active). With `O=S(=O)(NCc1cn2ccsc2n1)c1ccc(Oc2ccccc2)cc1`, the AC50 is 11.2 µM (active). Turning to `COc1ccc2[nH]cc(CCNc3nc(-c4ccoc4)nc4ccccc34)c2c1`, the AC50 is 3.16 µM (active). Still for that read-out and setting: with `O=C(c1ccncc1)N1CCC2(CC1)CN(c1ncccn1)C2` the entry was “inactive”. For `O=C(O)c1ccc([N+](=O)[O-])c(P(=O)(O)O)c1`, the activity, negative = inhibition was -2.76% [at 11.4 µM]. Turning to `COc1cc2nc(N(C)CCCNC(=O)[C@@H]3CCCO3)nc(N)c2cc1OC`, the activity, negative = inhibition is -10.6% [at 25.6 µM]. Take `CCN1CCN(C(=O)N[C@H](C(=O)N[C@@H]2C(=O)N3[C@@H]2SC(C)(C)[C@@H]3C(=O)O)c2ccccc2)C(=O)C1=O`: the activity, negative = inhibition is -6.91% [at 25.6 µM].

`Cc1ccc(S(=O)(=O)N[C@@H](CCc2ccccc2)CC(=O)C(C)(C)C)cc1`: the AC50 is 1.58 µM (active). Still for that read-out and setting: the same measure for `CC(C)NC[C@@H](O)COc1ccc(CCOCC2CC2)cc1`: “inactive”.

For orientation: AC50 means the concentration at which the activity in the assay is half-maximal.
